Records with an inconclusive call do not appear. Activity calls are given as the source filed them. The call rests on the fitted dose curve; in most records, active means well fitted activation curve with a large enough effect in the signal ratio in the repeat runs (not every such curve was filed as active); inconclusive means weak or mixed curves; inactive means flat fitted curve, though single readings scatter; the % refers to the signal ratio.
On the % scale 0 is the no-effect control and ±100 the full control effect.

The nature of this assay: qHTS assay to identify small molecule agonists of the TGF-beta/Smad signaling pathway (AID 1346859). As to conditions: SBE-bla HEK293T, TGF-beta/Smad beta-lactamase reporter, 5 h; series mostly up to 76.8 µM. The source says: U.S. Tox21 Program National Center for Advancing Translational Sciences [NCATS] NIH Chemical Genomics Center [NCGC] U.S. Environmental Protection Agency [EPA] National Institutes of Environmental Health Sciences [NIEHS] National Toxicology Program [NTP] U.S. Food and Drug Administration [FDA] Tox21 Assay Overview: Transforming growth factor beta (TGF-beta) superfamily consists of a large number of structurally related dimeric proteins that act as hormones or local mediators in regulating a wide range of biological functions. This superfamily includes TGF-betas themselves, the bone morphogenetic proteins (BMPs) and the activins. These ligands induce oligomerization of serine/threonine receptor kinases and phosphorylate the cytoplasmic signaling molecules of Smad protein family. CellSensor SBE-bla HEK 293T cell line (Life Technologies, Carlsbad, CA), responsive to TGF-beta was used to screen Tox21 10K compound library for identification of agonists/antagonists of the Smad signaling pathway. This cell line contains a beta-lactamase reporter gene under control of the Smad binding element (SBE) stably integrated into HEK 293T cells.
Tox21 Assay Protocol Summary: SBE-bla HEK 293T cells were dispensed at 4,000/well in 6 uL of assay medium into black wall/clear-bottom 1536-well plates using a Multidrop Combi (ThermoFisher Scientific, Waltham, MA) dispenser. After the assay plates were incubated at 37 C and 5% CO2 for an overnight, 23 nL of compounds dissolved in DMSO, positive controls or DMSO only was transferred to the assay plate by a Pintool station (Kalypsys, San Diego, CA). The assay plates were incubated at 37 C and 5% CO2 for 5 hr. One uL of LiveBLAzer B/G FRET substrate (Life Technologies) was added using a Flying Reagent Dispenser (Aurora Discovery, San Diego, CA) and the plates were incubated at room temperature for 2 hr. Fluorescence intensity (405 nm excitation, 460 nm and 530 nm emissions) was measured using an Envision plate reader (PerkinElmer, Shelton, CT).
On the technique in general: Quantitative high-throughput screening tests each substance at several concentrations.
Take `COc1cc(OC)c(OC)cc1C=O`: the outcome was inactive. Consider `Cc1cc(C(C)(C)c2ccc(O)c(C)c2)ccc1O`, for which the compound was classed as inactive. Same read-out and setting: the entry for `OC(Cc1ccccc1Cl)(Cn1[nH]cnc1=S)C1(Cl)CC1` (centres undefined) is “inactive”. On to `Cc1ccc2nc3sc(=O)sc3nc2c1`, for which the activation is -3.69% [at 15.8 µM] (inactive). In the case of `CC1COC(Cn2cncn2)(c2ccc(Oc3ccc(Cl)cc3)cc2Cl)O1` (centres undefined), the call was inactive.

Consider `CCN(CC)C(=O)Cl`, for which the compound was called inactive.

`Clc1ccccc1-c1ccccc1Cl`: the compound was called inactive. The same measure, in the same setting: the entry for `ClC1=C(Cl)[C@]2(Cl)[C@@H]3[C@@H](Cl)[C@H]4O[C@H]4[C@@H]3C1(Cl)C2(Cl)Cl` is “inactive”; for `O=S(=O)(C(Cl)(Cl)Cl)C(Cl)(Cl)Cl` it is “inactive”; for `Nc1ccc([N+](=O)[O-])cc1` it is “inactive”. In the case of `C[C@]12CC[C@@H](O)C[C@@H]1CC[C@@H]1[C@@H]2CC[C@]2(C)C(=O)CC[C@@H]12`, the result was inactive. `OCC(c1ccc(Cl)cc1)c1ccc(Cl)cc1`: the compound was called inactive. On the same count and under the same terms, the entry for `CN1CSC(=S)N(C)C1` is “inactive”; for `O=C1C(I)=CC(=C(c2cc(I)c(O)c(I)c2)c2ccccc2C(=O)O)C=C1I` it is “inactive”. In the case of `CCOC(=O)C(O)(c1ccc(Cl)cc1)c1ccc(Cl)cc1`, the call was inactive. For the compound `Cc1ccc(N(SC(F)(Cl)Cl)S(=O)(=O)N(C)C)cc1`, the call was inactive. Take `COc1ccc(C(c2ccc(OC)cc2)C(Cl)(Cl)Cl)cc1`: the compound was called inactive. The same measure, in the same setting: the entry for `O=C(Nc1ccccc1-c1ccc(Cl)cc1)c1cccnc1Cl` is “inactive”; for `Oc1c(I)cc(I)cc1I` it is “inactive”.

As for `N#Cc1cc([N+](=O)[O-])ccc1N`, the result was inactive. For the compound `Cc1cc(C)c(C(=O)P(=O)(c2ccccc2)c2ccccc2)c(C)c1`, the call was inactive.

On to `CC(c1ccccc1)(c1ccc(O)cc1)c1ccc(O)cc1`, for which the outcome was inactive. For the compound `CNC(=O)Oc1cc(C)c(SC)c(C)c1`, the compound was classed as inactive. For the compound `c1ccc2c(c1)Sc1ccccc1N2CC1CN2CCC1CC2` (centres undefined), the outcome was inactive.

(Values after PubChem BioAssay (Tox21).)
